Screening data: PubChem, The Scripps Research Institute Molecular Screening Center
Fam108B inh = blocks mouse Fam108B hydrolase in RBBP9 counter-screen; recombinant Fam108B, FP-Rh probe fluorescence polarization; inhibition, % at 9.51 µM; hit rate 0.33% among 300,000;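 active = inhibition above the screen mean inhibition plus 3 SD, computed separately per campaign, cut at about 18% in these data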;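 note: inhibitors lower polarization as less probe binds the enzyme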
PAFAH1B3 FP inh = blocks human PAF acetylhydrolase 1B catalytic subunit 3. Q15102. recombinant PAFAH1B3, FP-rhodamine probe, fluorescence polarization. inhibition, % at 3.39 µM. hit rate 0.28% among 340,000. AID 492972;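 active = inhibition above the screen-wide average of all tested compounds plus 3 SD, cut at about 25% in these data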;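 note: 0% = enzyme with DMSO only and 100% = wells lacking PAFAH1B3 protein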
PAFAH2 inh = inhibitors of human PAFAH2; Q99487; recombinant PAFAH2, FP-rhodamine activity probe, fluorescence polarization; inhibition, % at 3.39 µM; hit rate 0.99% among 340,000;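 active = inhibition above the mean over all tested compounds plus 3 SD, cut at about 30% in these data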;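 note: inhibitors block probe labeling of enzyme so polarization drops; 0% = enzyme with DMSO and 100% = wells lacking PAFAH2 protein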
PME-1 inh = PME-1 (human) inhibition. inhibition, % at 5.9 µM. hit rate 0.53% among 320,000. recombinant PME-1, FP-Rh probe fluorescence polarization. Q9Y570;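 active = inhibition above the campaign mean of all compounds plus 3 SD, cut at about 26% in these data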;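 note: competitive labeling of PME-1 active site by serine hydrolase directed probe; 0% = PME-1 with DMSO and 100% = wells lacking PME-1 enzyme; inhibitors block probe labeling so polarization falls and inhibition rises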
Target sequence (Q9Y570 whole entry, looked up): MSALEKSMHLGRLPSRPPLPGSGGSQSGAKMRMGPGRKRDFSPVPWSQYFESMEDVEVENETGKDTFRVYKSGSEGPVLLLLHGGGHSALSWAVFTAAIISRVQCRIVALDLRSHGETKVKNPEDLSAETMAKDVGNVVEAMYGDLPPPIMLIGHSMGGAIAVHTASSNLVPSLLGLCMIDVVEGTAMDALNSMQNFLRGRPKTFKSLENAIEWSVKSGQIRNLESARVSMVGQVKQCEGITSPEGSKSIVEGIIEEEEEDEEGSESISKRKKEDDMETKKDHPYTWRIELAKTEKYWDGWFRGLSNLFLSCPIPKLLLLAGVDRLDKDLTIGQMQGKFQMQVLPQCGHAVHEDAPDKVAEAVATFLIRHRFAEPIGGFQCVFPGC
pPAFAH inh = inhibitors of human plasma PAF acetylhydrolase (pPAFAH); hit rate 1.5% among 330,000; recombinant pPAFAH, FP-rhodamine probe fluorescence polarization; inhibition, % at 3.39 µM; AID 463082; Q13093;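 active = inhibition above the mean inhibition across the screen plus 3 SD, cut at about 25% in these data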;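 note: inhibitors block binding of the rhodamine activity-based probe so polarization drops; 0% = enzyme with DMSO and 100% = wells lacking pPAFAH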
PAFAH1B2 inh = PAFAH1B2 (human) inhibition | hit rate 1.2% among 340,000 | AID 492953 | recombinant PAFAH1B2, FP-rhodamine activity probe, fluorescence polarization | inhibition, % at 3.39 µM | P68402;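 active = inhibition above the mean of all tested compounds plus 3 SD, cut at about 24% in these data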;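 note: 0% = enzyme with DMSO and 100% = wells lacking PAFAH1B2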
Target sequence (P68402 whole entry, looked up): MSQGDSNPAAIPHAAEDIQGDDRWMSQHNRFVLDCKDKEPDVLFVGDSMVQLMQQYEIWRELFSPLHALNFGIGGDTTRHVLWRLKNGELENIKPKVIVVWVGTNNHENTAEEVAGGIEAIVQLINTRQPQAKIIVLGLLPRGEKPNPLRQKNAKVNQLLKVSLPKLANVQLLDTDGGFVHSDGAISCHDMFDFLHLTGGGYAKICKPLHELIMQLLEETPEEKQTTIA
Numbers without * were called inactive; . = no result given. An excerpt weighted towards active compounds, which were near 2.8% of everything screened.

SMILES | Fam108B inh | PAFAH1B3 FP inh | PAFAH2 inh | PME-1 inh | pPAFAH inh | PAFAH1B2 inh
COc1ccc(CC2(c3ccccc3)NC(=O)NC2=O)cc1 (stereo not drawn) | . | 0 | -1 | . | . | 0
O=C(Cc1c(C(=O)O)[nH]c2ccccc12)NCCN1CCN(c2cccc(Cl)c2)CC1 | 4 | 9 | 1 | -6 | 5 | 25*
O=C(OCc1c(-c2ccccc2)ncc2ccccc12)c1ccco1 | . | 6 | 2 | . | 32* | 5
CC(CCc1ccccc1)NS(=O)(=O)c1ccccc1 (stereo not drawn) | -2 | 8 | 4 | 5 | 16 | 33*
CCn1c2ccccc2c2cc(/C=N/NC(=O)c3ccc(O)cc3)ccc21 | -9 | -18 | -19 | -10 | -6 | -5
Cc1c(C(=O)NC(c2ccccn2)C(F)(F)F)oc2c(F)cccc12 (stereo not drawn) | 1 | 9 | 8 | 4 | 0 | 3
Cc1ccc(S(=O)(=O)N2CCN(C(=S)NCCc3ccccc3)CC2)cc1 | -1 | 10 | 2 | 9 | 0 | 45*
COc1ccccc1NC(=O)COC(=O)/C=C/c1ccccc1[N+](=O)[O-] | -1 | 8 | 12 | 11 | 26* | 3
CC(=O)c1ccc(S(=O)(=O)Nc2c(C)nn(C)c2C)cc1 | . | -1 | -3 | . | . | 0
COc1ccc(Br)cc1C(=O)NC(=S)Nc1c(C)n(C)n(-c2ccccc2)c1=O | -3 | 19 | -5 | 10 | 7 | 1
O=C1NC(CCc2ccccc2)C(=O)N1CCOc1cccc(Br)c1 (stereo not drawn) | 7 | 2 | 1 | 3 | 13 | 26*
CCOC(=O)N1CCN(S(=O)(=O)c2ccc(C(=O)NNc3nc4c(C)cc(C)cc4s3)cc2)CC1 | 11 | . | . | 4 | 32* | .
Cn1cccc1CC(=O)NNC(=S)Nc1ccc(Cl)cc1Cl | -2 | 4 | -7 | 1 | 26* | 9
Cc1ccc(OCCSCc2nc3ccccc3[nH]2)cc1 | -5 | -3 | -3 | 3 | 5 | 11
C/C(CC(=O)Nc1ccc(N(C)C)cc1)=N\NC(=O)c1ccc(F)cc1 | 2 | 5 | -7 | 0 | 1 | 0
COc1ccc(Nc2nc(OC)nc(OC)n2)cc1 | -5 | 1 | 5 | 3 | 7 | -1
CC(OC(=O)CNC(=O)c1cccs1)C(=O)Nc1ccc(S(N)(=O)=O)cc1 (stereo not drawn) | 1 | -4 | -1 | -6 | -4 | 0
CN(C)S(=O)(=O)c1cccc(COC(=O)CNC(=O)c2ccc(Br)o2)c1 | . | 7 | 1 | . | . | 5
N#Cc1ccsc1NC(=O)CN1C(=O)NC2(CCCC2)C1=O | 7 | 9 | 17 | 8 | 27* | 3
CC(NC(=O)OCc1ccccc1)c1ccccc1 (stereo not drawn) | 2 | 1 | 8 | -4 | 1 | 15
CCN(CC)c1ccc(/C=N/NC(=O)c2nnn(-c3nonc3N)c2C(C)C)c(O)c1 | 6 | 12 | 11 | 17 | 28* | 13
COc1ccc(-n2nc(C(=O)NCC(=O)NCCC3=CCCCC3)c3ccccc3c2=O)cc1OC | -1 | 0 | -6 | -3 | 3 | 0
CCOC(=O)C1=C(CS(=O)(=O)c2ccc(F)cc2)NC(=O)NC1c1ccc(O)c(O)c1 (stereo not drawn) | 0 | 6 | 8 | 2 | 18 | 0
CCN(Cc1ccccc1)C(=O)COC(=O)c1cc(S(=O)(=O)Nc2ccccc2OC)ccc1O | . | 7 | 21 | . | 6 | 32*
C=CCN=c1scc(C)n1/N=C/c1ccc(O)c(O)c1 | 2 | 12 | 10 | -3 | 34* | 6
SMILES | Fam108B inh | PAFAH1B3 FP inh | PAFAH2 inh | PME-1 inh | pPAFAH inh | PAFAH1B2 inh
CCOc1ccc(N(CC(=O)NCCSCc2ccccc2)S(C)(=O)=O)cc1 | 3 | -2 | 3 | -5 | 17 | 4
CCCC(NC(=O)CCc1c(C)c2cc3c4c(oc3c(C)c2oc1=O)CCCC4)C(=O)O (stereo not drawn) | . | 5 | 10 | . | . | -4
CC(OC(=O)Cn1[nH]c(=O)c2ccccc2c1=O)C(=O)Nc1ccc(Cl)cn1 (stereo not drawn) | . | 0 | 0 | -1 | -3 | 2
CCc1ccc(CNc2ccc(N3CCN(C(C)=O)CC3)cc2)cc1 | 9 | -2 | -8 | -8 | 30* | 0
O=C(NCC1COCCO1)c1cc(COc2c(F)cccc2F)on1 (stereo not drawn) | -3 | 3 | 0 | 3 | 25* | -2
Cc1nc(Nc2ccc(C(=O)O)cc2)sc1-c1ccccc1 | 7 | 6 | 7 | 4 | 2 | 20
Cc1ccc(S(=O)(=O)NCCOc2cc(C)ccc2C)cc1 | 1 | -3 | -5 | 1 | 5 | 0
CC(O)[C@H]1CNC(=O)C(=O)N1CCC12CC3CC(CC(C3)C1)C2 (stereo partly drawn) | 3 | 10 | 13 | 1 | 0 | 25*
O=[N+]([O-])c1ccccc1/C=C/C=N/n1c(-c2ccc(Cl)cc2)n[nH]c1=S | -1 | 3 | 4 | 4 | 27* | 0
CCN(CC)C(=O)[C@H]1CC(CC(=O)NCCC2=CCCCC2)C(=O)N2CCc3c([nH]c4ccc(OC)cc34)[C@]12C (stereo partly drawn) | . | 6 | -4 | . | 12 | 3
C=CCn1c(C)nnc1SCC(=O)Nc1cc(S(=O)(=O)N2CCCC2)ccc1Cl | . | 0 | 3 | . | . | -1
Cc1cnc(C(=O)OCC(=O)Nc2cc(S(=O)(=O)N3CCOCC3)ccc2Cl)cn1 | . | 8 | 12 | . | 0 | 3
Cc1ccc(CNC(=O)/C(C#N)=C\c2ccc(N(C)C)cc2)cc1 | 8 | . | . | 27* | 13 | .
Cc1ccc(N=C2C(=O)Nc3ccccc32)cc1 | -4 | 9 | 0 | -4 | 9 | 3
Cc1ccc(NCC(=O)N/N=C/c2cc(O)ccc2[N+](=O)[O-])cc1 | 12 | . | . | -1 | 30* | .
Oc1cccc(O)c1O | -9 | . | . | 0 | 96* | .
COc1ccc2oc(=O)c(-c3csc(Nc4ccc(O)cc4)n3)cc2c1 | 4 | 17 | -5 | 19 | 29* | 8
NS(=O)(=O)c1ccc(CNC(=O)c2cc(=O)c3ccccc3o2)cc1 | -3 | 4 | -2 | -5 | 3 | -2
Cc1ccc(Cc2cnc(NC(=O)C3CCCO3)s2)cc1 (stereo not drawn) | 2 | 4 | -1 | -1 | 10 | 28*
O=C1C=C(NCc2ccc(Cl)cc2)CC(c2ccco2)C1 (stereo not drawn) | 6 | 12 | 11 | 1 | 11 | 29*
O=C(CCNS(=O)(=O)c1ccccc1)NCCCSc1ccccc1 | 0 | 6 | 5 | 5 | 4 | 36*
COc1ccc(Cn2c(SCC(=O)NCc3ccco3)nc3ccsc3c2=O)cc1 | -1 | -4 | 4 | -2 | -5 | 4
COc1cc(/C=C2\CCc3c2nc2ccccc2c3C(=O)O)cc(OC)c1OC | 11 | 11 | 18 | -6 | 32* | -1
COc1ccc(NC(=O)c2ccccc2F)cc1Cl | 0 | 1 | 0 | -1 | 1 | 2
